An excerpt weighted towards active compounds, which were near 2.2% of everything screened.
TWEAK Fn14 block = inhibitors of TWEAK-Fn14 interaction signaling; 360,000 tested, 2% active; inhibition, % at 10 µM; TWEAK-stimulated Fn14 reporter cells, luciferase luminescence, 8 h; in the data active means inhibition above about 50%
TROY signal inh = TROY signaling inhibition; Q293 LMP1-TROYcd NF-kB luciferase reporter, 4 h; inhibition, % at 10 µM; 360,000 tested, 0.98% active; AID 1347056;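 active means compounds whose plate-normalised and pattern-corrected inhibition of the luciferase reporter signal at the single screening dose is 50% or more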
HSP90 inh = HSP90 refolding inhibition in rabbit reticulocyte lysate. luciferase refolding luminescence, 3 h. inhibition, % at 5.6 µM. 290,000 tested, 0.91% active. AID 1789;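 active means inhibition above the screen-wide mean plus 3 SD, computed separately per campaign, cut at about 16% in these data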;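 further: inhibitors lower the luminescence because luciferase stays unfolded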
LGR2 inh = inhibitors of bursicon-induced Drosophila LGR2 receptor cAMP signaling | HEK293 LGR2, CRE-luciferase, bursicon-stimulated, 4 h | 380,000 tested, 0.35% active | inhibition, % at 9.99 µM;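 active means drop in luminescence signal, shown as inhibition above about 50% in the replicate tests, limit read from the data, passing the limit was not always enough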;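 further: agonist challenge used bursicon conditioned medium at about half maximal strength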
Of the large screens only hits and unclear results are named; the others gave an inactive call.

O=C(Nc1cccc(Cl)c1)N1C[C@@H]2[C@H](c3ccccc31)[C@H](CO)N2C(=O)c1ccncc1	none (no result: TWEAK Fn14 block, TROY signal inh, HSP90 inh)
CCCc1ccc(OCc2ccc(C(=O)N3CCCC3)o2)cc1	HSP90 inh 16.8
Cc1ccc(C(=O)NCCn2cc(SCC(=O)Nc3nnc(C)s3)c3ccccc32)cc1	TWEAK Fn14 block 91, TROY signal inh 77, HSP90 inh 50
COc1ccc(CN(C)C[C@@H]2OCCCC[C@H](C)Oc3ccc(NC(=O)NC4CCCCC4)cc3C(=O)N([C@@H](C)CO)C[C@@H]2C)cc1	none (no result: TWEAK Fn14 block, TROY signal inh, HSP90 inh)
CC(=O)N(C)C[C@@H]1Oc2ncc(C3=CCCC3)cc2C(=O)N([C@@H](C)CO)C[C@H]1C	none (no result: TWEAK Fn14 block, TROY signal inh, HSP90 inh)
CC1=C(C(=O)OCC(C)C)C(c2ccccc2Cl)NC(=O)N1C (stereo not given)	none
O=C(C[C@H]1C[C@H]2c3cc(NC(=O)c4cccnc4)ccc3O[C@H]2[C@H](CO)O1)NCc1ccccc1F	none (no result: TWEAK Fn14 block, TROY signal inh, HSP90 inh)
C[C@H](CO)N1C[C@H](C)[C@@H](CN(C)S(=O)(=O)c2cn(C)cn2)OCCCC[C@H](C)Oc2ccc(NC(=O)C3CCCCC3)cc2C1=O	none (no result: TWEAK Fn14 block, TROY signal inh, HSP90 inh)
O=C(Nc1ccccc1F)N1CCCCN2[C@H](C1)[C@@H](c1ccc(C#Cc3cccnc3)cc1)[C@@H]2CO	none (no result: TWEAK Fn14 block, TROY signal inh, HSP90 inh)
COc1cc(/C=N/Nc2nc(C)nc3c2cnn3-c2ccccc2)ccc1O	TWEAK Fn14 block 64, LGR2 inh 58
O=C1/C(=C/c2ccc([N+](=O)[O-])cc2)C=C(c2ccccc2)N1c1ccccc1	none (no result: LGR2 inh)
COc1ccc(-c2csc(NC(=O)C3CCN(c4ncnc5sc(C)c(C)c45)CC3)n2)cc1OC	TWEAK Fn14 block 102.2, TROY signal inh 69.8 (no result: HSP90 inh)
CCCN1[C@H](C(=O)NCC2CC2)[C@@H](CO)[C@@H]2Cn3c(ccc(-c4ccccc4)c3=O)[C@@H]21	none (no result: TWEAK Fn14 block, TROY signal inh, HSP90 inh)
CCOc1ccc(C=NNC(=O)c2ccc(-n3cnnn3)cc2)cc1	TWEAK Fn14 block 56 (no result: HSP90 inh)
COc1cccc(/C=N/NC(=O)CSc2nnc(C)n2-c2ccccc2)c1O	none (no result: LGR2 inh)
Cc1cc2sc3ccc(C#CC4(O)CCCCC4)cc3c(=O)c2cc1C	TWEAK Fn14 block 106, TROY signal inh 90 (no result: HSP90 inh, LGR2 inh)
COc1cc(/C=C2\CCC/C(=C\c3ccc(O)c(OC)c3)C2=O)ccc1O	TWEAK Fn14 block 85
O=C(/C=C/c1cccc(C(F)(F)F)c1)Nc1cccc(C(F)(F)F)c1	TWEAK Fn14 block 61, TROY signal inh 51
O=C(NCCCn1ccnc1)C1CCN(S(=O)(=O)c2ccc(F)cc2)CC1	TWEAK Fn14 block 86
CCCCCCc1cc2cc(C(=O)Nc3cccc(OC)c3)c(=O)oc2cc1O	TWEAK Fn14 block 59.1
CCCNC(=O)c1ccc(CN2CCc3ccccc3C2)cc1	none (no result: LGR2 inh)
CCOc1c(Cl)cc(/C=N/NC(N)=S)cc1OC	TWEAK Fn14 block 52
CN1c2ccccc2C(C)(C)C12C=Nc1c(ccc3ccccc13)O2 (stereo not given)	TWEAK Fn14 block 71, TROY signal inh 70
CCc1ccccc1N(CC(=O)NC1CCCCC1)C(=O)CCCC(=O)Nc1ccccn1	TWEAK Fn14 block 80
O=C(CCNC(=O)C1CCN(S(=O)(=O)c2ccccc2)CC1)NCc1ccccn1	none
CCOc1cc(/C=N/NC(N)=S)cc(Br)c1OCc1ccccc1C	none (no result: LGR2 inh)
CCCN1[C@H](C(=O)OC)[C@@H](CO)[C@@H]2Cn3c(ccc(-c4ccc(F)cc4)c3=O)[C@@H]21	none (no result: TWEAK Fn14 block, TROY signal inh, HSP90 inh)
Nc1nc(Nc2cccc(F)c2)nc2ccccc12	none (no result: LGR2 inh)
O=C(CCc1ccccc1)NC1(Cc2ccccc2)CCN(CCc2cccs2)C1=O (stereo not given)	none (no result: HSP90 inh)
N#CC1C(=O)c2ccccc2C1c1ccccc1 (stereo not given)	TROY signal inh 52 (no result: HSP90 inh)
COc1cc(/C=C2\CC/C(=C\c3cc(OC)c(OC)c(OC)c3)C2=O)cc(OC)c1OC	none
O=C(NCCn1cc(SCc2ccccc2F)c2ccccc21)c1c(F)cccc1F	TWEAK Fn14 block 62 (no result: LGR2 inh)
O=C(C1=C(c2ccccc2)C(=O)c2ccccc2C1=O)c1ccccc1	TWEAK Fn14 block 97, TROY signal inh 62, HSP90 inh 74 (no result: LGR2 inh)
O=C1CC2(CCOCC2)Oc2ccc3ccccc3c21	none (no result: HSP90 inh)
CCn1cc(Cl)c(C(=O)N2N=C(c3ccc4ccccc4c3)CC2c2ccccc2O)n1 (stereo not given)	TWEAK Fn14 block 72
CC(C)CNS(=O)(=O)c1ccc(CCC(=O)Nc2ccc3c(c2)OCO3)cc1	HSP90 inh 17 (no result: LGR2 inh)
COc1cccc2oc3ccc(C#CC4(N)CCCCC4)cc3c(=O)c12	none
C(=Cc1c[nH]c2ccccc12)c1nccc2ccccc12	TWEAK Fn14 block 89.0, TROY signal inh 64.8, LGR2 inh 94.1 (no result: HSP90 inh)
Cc1cc(C)c(C(CC(=O)c2cccs2)C(C#N)C#N)c(C)c1 (stereo not given)	TWEAK Fn14 block 66 (no result: LGR2 inh)
CCOc1ccc(C(=O)NCCn2cc(SCC(=O)Nc3cc(C)on3)c3ccccc32)cc1	TROY signal inh 56 (no result: LGR2 inh)
Cc1ccc(C(=O)Nc2ccccc2C(=O)N2CCCC2)cc1[N+](=O)[O-]	TWEAK Fn14 block 100, TROY signal inh 90
CCc1cccc(CC)c1NC(=O)C1CC(=O)N(c2ccc3c(c2)OCCO3)C1 (stereo not given)	TWEAK Fn14 block 69 (no result: LGR2 inh)
O=C(Nc1ccc2c(c1)OCCO2)NC1(C(F)(F)F)Oc2ccccc2O1	TWEAK Fn14 block 88.6, LGR2 inh inconclusive
O=C(CN1CCCCC1)N1c2ccccc2Oc2ccccc21	none (no result: LGR2 inh)
CCS(=O)(=O)N1Cc2cc(C(=O)O)nc(-c3cccc(-c4ccc(C#N)cc4)c3)c2[C@H]1CCO	none (no result: TWEAK Fn14 block, TROY signal inh, HSP90 inh)
COc1ccccc1Nc1ccc2nonc2c1[N+](=O)[O-]	TWEAK Fn14 block 89
Cc1ccc(OCCn2c(C)c(/C=N/n3cnnc3)c3ccccc32)cc1	none (no result: LGR2 inh)
CCN(C(=S)Nc1cc(S(=O)(=O)N2CCOCC2)ccc1Cl)c1cccc2ccccc12	TWEAK Fn14 block 87
Nc1ncnc(NCc2ccccc2)c1[N+](=O)[O-]	none
COc1ccc(/C=C2\SC(=O)N(CCNC(=O)Cn3[nH]c(=O)c4ccccc4c3=O)C2=O)cc1	TWEAK Fn14 block 51 (no result: HSP90 inh)
Cc1cccc(OCCNc2ccc([N+](=O)[O-])cn2)c1	none
COc1cc(C(=O)OCC(=O)c2cc(C)n(CC3CCCO3)c2C)cc(OC)c1C (stereo not given)	none (no result: HSP90 inh, LGR2 inh)
O=C(CC1C[C@H](C(=O)N2CCOCC2)[C@@]2(CCC3CCCC3)c3[nH]c4ccccc4c3CCN2C1=O)NCC12CC3CC(CC(C3)C1)C2 (stereo not given in full)	TWEAK Fn14 block 50 (no result: HSP90 inh)
COc1ccccc1/C=N/NC(=O)CSc1ccc2ccccc2n1	TWEAK Fn14 block 52
CCN1/C(=C/c2ccc3ccccc3[n+]2CC)C=Cc2ccccc21	TWEAK Fn14 block 56, TROY signal inh 52 (no result: LGR2 inh)
COc1ccc(NC(=O)c2cc3ccccc3oc2=O)cc1	TWEAK Fn14 block 100.3, TROY signal inh 73.7, LGR2 inh 76.4 (no result: HSP90 inh)
CCOC(=O)c1c(C)[nH]c(C2=NNC(=Nc3ccccc3OC)SC2)c1C	TWEAK Fn14 block 51
CCOC(=O)c1cnc(SC2CC(=O)N(c3ccccc3)C2=O)nc1N (stereo not given)	none
Cn1c(O)c(N=NC(=O)CNC(=O)c2ccccc2)c2ccccc21	none
C[C@H]1CN([C@@H](C)CO)C(=O)c2cc(C3=CCCC3)cnc2O[C@@H]1CN(C)S(=O)(=O)c1cn(C)cn1	none (no result: TWEAK Fn14 block, TROY signal inh, HSP90 inh)

Bioassay records deposited in PubChem BioAssay by several laboratories.
